# Measurements reported in PubChem BioAssay (NCATS).
# Unmarked numbers belong to inactive results. Records with an inconclusive call do not appear. Activity calls are given as the source filed them. Calls come from the whole dose curve; as a rule, active = well fitted curve in the direction sought with a large enough effect; inconclusive = small, poorly fitted or top-dose-only effect, or another doubt; inactive = no such curve, though single readings can be large; an effect the other way counts as inactive or inconclusive.
# What was measured:
# [1] = molecular target: N-terminal Xaa-Pro-Lys N-methyltransferase 1 (Homo sapiens) (UniProt Q9BV86); experiment: qHTS Assay for Inhibitors of N-terminal methyltransferase 1 (NTMT1): LOPAC validation of the NTMT1 SAHH-coupled ThioGlo3 Assay (AID 1347143);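 note: SAH from peptide methylation measured as thiol fluorescence via SAHH coupling and ThioGlo3; potency is the fitted concentration of half-maximal effect; nearly all actives have a fitted effect of over 70% in size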
# In short: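 In this qHTS pilot against the LOPAC set, 125nM NTMT1 met compounds tested at multiple concentrations, and fluorescence was normalized to background.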
# [2] = system: Zika virus NS2B-NS3 protease (unlinked); experiment: Optimization of GU AMC qHTS for Zika virus inhibitors: Unlinked NS2B-NS3 protease assay (AID 1347151); note: potency is the fitted concentration of half-maximal effect; nearly all actives have a fitted effect of over 80% in size
# In short: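 Percent inhibition is derived from the 15-min change in AMC fluorescence, normalized against no-inhibitor and no-enzyme controls, then fitted to a 4-parameter Hill curve. Aprotinin was the intraplate control.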
# [3] = Confirmatory screen GU Rhodamine qHTS for Zika virus inhibitors qHTS (AID 1347157); note: potency is the fitted concentration of half-maximal effect; nearly all actives have a fitted effect of over 70% in size
# In short: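 Percent inhibition derives from the 15-min fluorescence change (ex 480, em 540 nm), normalized to no-enzyme and no-inhibitor wells. Reactions contained 25 nM NS2B-NS3 complex and 1.5 microM substrate in 10 mM Tris-HCl pH 8.0.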
# [4] = ZIKV-mCherry secondary qHTS for Zika virus inhibitors (AID 1347158); note: potency is the fitted concentration of half-maximal effect
# In short: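 Compounds were tested in Vero monkey kidney cells infected with recombinant mCherry-expressing Zika virus at MOI 1 for 48-72 h at 37 °C. Fixed cells were nuclear-stained and imaged, and infection rate was taken as the fraction of mCherry-positive cells.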
# [5] = Confirmatory screen NINDS Rhodamine qHTS for Zika virus inhibitors (AID 1347161); note: potency is the fitted concentration of half-maximal effect; nearly all actives have a fitted effect of over 60% in size
# In short: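 Aprotinin served as in-plate control. Conditions: 25 nM linked NS2B-NS3, pH 8.0 Tris buffer, titrated compounds, 15 min preincubation and 15 min reaction with 1.5 microM Rhod110 substrate at room temperature.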
# [6] = system: Zika virus NS2B-NS3 protease (linked); experiment: 384 well plate NINDS AMC confirmatory qHTS for Zika virus inhibitors (AID 1347163); note: potency is the fitted concentration of half-maximal effect; nearly all actives have a fitted effect of over 50% in size
# In short: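 Fluorescence at 355/460 nm was read after 25 minutes of cleavage of 30 microM Ac-VKTGKR-AMC at room temperature, in the dark. Before substrate addition, compounds (up to 1 mM final) sat ~15 minutes with 5, 30 or 60 nM linked protease. Signals were normalized to no-enzyme and no-inhibitor wells.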
# [7] = system: Zika virus NS2B-NS3 protease (linked construct); experiment: 384 well plate NINDS Rhodamine confirmatory qHTS for Zika virus inhibitors (AID 1347164); note: top concentration of the series differs between compounds; nearly all actives have a fitted effect of over 65% in size
# In short: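 Compounds are incubated about 15 minutes with linked protease (5, 30 or 60 nM final). Rhodamine 110-tagged Ac-LKRR substrate (10 microM final) is added and fluorescence measured after 25 minutes.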
# [8] = molecular target: Lysine-specific demethylase 5B (Homo sapiens) (UniProt Q9UGL1); experiment: Optimization screen for KDM5B Histone Demethylases FDH coupled qHTS against the LOPAC library (AID 1347166)
# In short: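 KDM5BDeltaAP (200nM final) in 50mM HEPES pH 7.5, 0.01% Tween-20 was preincubated with compound for 10 min at room temperature. A substrate mix of 12.5uM H3K4Me3, 25uM a-ketoglutarate, ascorbate, Fe2+, NAD+ and formaldehyde dehydrogenase was then added. NADH fluorescence (340/450 nm) was read initially and after 30 min.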
# [9] = Tertiary RLuc qRT-PCR qHTS assay for Zika virus inhibitors (AID 1347169); note: top concentration of the series differs between compounds; nearly all actives have a fitted effect of over 55% in size
# In short: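 Orthogonal cell-based infection assay using recombinant ZIKV-RLuc (Cambodian) in Vero cells; compound added prior to virus at MOI 1-2. Incubation lasts 48-72 hrs at 37 degrees C before live-cell Renilla substrate is added and luminescence measured.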
# [10] = qHTS to identify inhibitors of the type 1 interferon - major histocompatibility complex class I in skeletal muscle: primary screen against the NCATS LOPAC collection (AID 1347405);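 note: human myoblasts with HiBiT tag on endogenous HLA-B stimulated by IFN-beta; lytic HiBiT luminescence reporting HLA-B protein level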
# In short: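 First, engineered myoblasts carrying HLA-B-HiBiT were seeded in medium lacking dexamethasone with 4 ng/ml IFN-beta. After 1 hr, compounds were pinned in (top 46 uM final, 7 points). After 24 hrs at 37 C, luminescence was measured following 10 min lysis.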
# [11] = Validation qHTS assay for inhibitors of Activation Induced Cytidine Deaminase (AID): UDG Counterscreen signal (AID 1347427)
# In short: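 Fluorescence at 560 nm excitation, 665 nm emission reports UDG signal after 250 mM NaOH (2x) addition and 30 min. Enzymes (AID 1 uM, UDG 2 U/mL, at 4/3x) preincubated 10 min with compound, then 4 h with 4x 250 nM DJC20/DJC23 substrate at room temperature.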
# [12] = molecular target: Single-stranded DNA cytosine deaminase (Homo sapiens) (UniProt Q9GZX7); experiment: Validation qHTS assay for inhibitors of Activation Induced Cytidine Deaminase (AID): AID signal (AID 1347429); note: potency is the fitted concentration of half-maximal effect
# In short: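 Steps: dispense AID with UDG; pin-transfer compound up to 114 uM final; add DJC20/DJC23 substrate and hold 4 hr at room temperature; add NaOH, hold 30 min; read FRET signal (540/590 nm).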
# [13] = Primary qHTS for inhibitors of La Crosse Virus (LACV) - induced cell death in SH-SY5Y cells (AID 1508616);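 note: top concentration of the series differs between compounds; higher means more rescue of cells from virus-induced death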
# In short: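 SH-SY5Y, 6000 cells/well; cpd via pin tool in DMSO; LACV 0.01 MOI; 6 d 37C 5% CO2; ATPLite, 5 min RT; luminescence normalized to ±virus DMSO controls.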
# [14] = Primary qHTS for small molecule stabilizers of the endoplasmic reticulum resident proteome: Secreted ER Calcium Modulated Protein (SERCaMP) assay (AID 1508630)
# In short: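 The SH-SY5Y reporter protocol was run at 3 concentrations up to 38.3 uM (primary) or 11 concentrations (follow-up): 16 h compound, 100 nM thapsigargin for 4 h, then extracellular luciferase luminescence.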
# Papain (Carica papaya) = Papain (Carica papaya) (UniProt P00784); experiment: Primary qHTS assay for inhibitors of the protease papain (AID 1645873);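 note: papain turnover of Z-FR-AMC read as the AMC fluorescence gain over 10 min; potency is the fitted concentration of half-maximal effect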
# [15] = molecular target: Rap guanine nucleotide exchange factor 3 (Homo sapiens) (UniProt O95398); experiment: Confirmatory qHTS for antagonist of cAMP-regulated guanine nucleotide exchange factor 3 (EPAC1) (AID 1645880); note: potency is the fitted concentration of half-maximal effect; nearly all actives have a fitted effect of over 55% in size
# In short: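 Released BODIPY-GDP fluoresces less than Rap1-bound BODIPY-GDP; the signal is followed at 480/540 nm at 5-min intervals over 30 min, after 5 min at room temperature. Reactions contain 100 nM EPAC1, 250 nM RAP1B-BODIPY-GDP and 50 uM GDP; results are normalized to ATA and DMSO.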
# [16] = molecular target: Rap guanine nucleotide exchange factor 3 (Homo sapiens) (UniProt O95398); experiment: Confirmatory qHTS for agonist of cAMP-regulated guanine nucleotide exchange factor 3 (EPAC1) (AID 1645881);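 note: EPAC1 catalysed release of BODIPY-GDP from Rap1B seen as fluorescence loss; nearly all actives have a fitted effect of over 75% in size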
# [17] = molecular target: Rap guanine nucleotide exchange factor 4 (Homo sapiens) (UniProt Q8WZA2); experiment: Confirmatory qHTS for agonist of cAMP-regulated guanine nucleotide exchange factor 4 (EPAC2) (AID 1645884);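 note: nucleotide exchange releases bodipy-GDP from Rap1 and this lowers its fluorescence; nearly all actives have a fitted effect of over 65% in size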
# [18] = molecular target: Rap guanine nucleotide exchange factor 4 (Homo sapiens) (UniProt Q8WZA2); experiment: Confirmatory qHTS for antagonist of cAMP-regulated guanine nucleotide exchange factor 4 (EPAC2) (AID 1645885); note: potency is the fitted concentration of half-maximal effect; nearly all actives have a fitted effect of over 25% in size
# [19] = molecular target: Metallo-beta-lactamase type 2 (Klebsiella pneumoniae) (UniProt C7C422); experiment: qHTS to identify inhibitors of the New Delhi Metallo-beta-lactamase (NDM): assay validation screen against the NCATS LOPAC Collection (AID 1794843); note: potency is the fitted concentration of half-maximal effect
# In short: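 Nitrocefin hydrolysis (50 uM substrate stock) by NDM-1, 2 nM final, was followed by 485 nm absorbance after compound preincubation; buffer was 50 mM HEPES pH 7.0, 1 uM ZnSO4, 0.01% Tween20.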
# [20] = molecular target: Glutathione peroxidase 1 (Homo sapiens) (UniProt P07203); experiment: Primary qHTS Assay for Inhibitors of Recombinant Selenoprotein Glutathione Peroxidase 1 (GPX1) (AID 1845191); note: nearly all actives have a fitted effect of over 65% in size
# In short: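 GPX1 10 nM, GR 100 nM, GSH 1 mM, NADPH 0.5 mM, CHP 0.5 mM (final). 30-min cpd preincubation, RT. Ex340/Em450 read t=0, t=15 min.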
# Rap guanine nucleotide exchange factor 3 (Homo sapiens), sequence (O95398 whole entry, looked up): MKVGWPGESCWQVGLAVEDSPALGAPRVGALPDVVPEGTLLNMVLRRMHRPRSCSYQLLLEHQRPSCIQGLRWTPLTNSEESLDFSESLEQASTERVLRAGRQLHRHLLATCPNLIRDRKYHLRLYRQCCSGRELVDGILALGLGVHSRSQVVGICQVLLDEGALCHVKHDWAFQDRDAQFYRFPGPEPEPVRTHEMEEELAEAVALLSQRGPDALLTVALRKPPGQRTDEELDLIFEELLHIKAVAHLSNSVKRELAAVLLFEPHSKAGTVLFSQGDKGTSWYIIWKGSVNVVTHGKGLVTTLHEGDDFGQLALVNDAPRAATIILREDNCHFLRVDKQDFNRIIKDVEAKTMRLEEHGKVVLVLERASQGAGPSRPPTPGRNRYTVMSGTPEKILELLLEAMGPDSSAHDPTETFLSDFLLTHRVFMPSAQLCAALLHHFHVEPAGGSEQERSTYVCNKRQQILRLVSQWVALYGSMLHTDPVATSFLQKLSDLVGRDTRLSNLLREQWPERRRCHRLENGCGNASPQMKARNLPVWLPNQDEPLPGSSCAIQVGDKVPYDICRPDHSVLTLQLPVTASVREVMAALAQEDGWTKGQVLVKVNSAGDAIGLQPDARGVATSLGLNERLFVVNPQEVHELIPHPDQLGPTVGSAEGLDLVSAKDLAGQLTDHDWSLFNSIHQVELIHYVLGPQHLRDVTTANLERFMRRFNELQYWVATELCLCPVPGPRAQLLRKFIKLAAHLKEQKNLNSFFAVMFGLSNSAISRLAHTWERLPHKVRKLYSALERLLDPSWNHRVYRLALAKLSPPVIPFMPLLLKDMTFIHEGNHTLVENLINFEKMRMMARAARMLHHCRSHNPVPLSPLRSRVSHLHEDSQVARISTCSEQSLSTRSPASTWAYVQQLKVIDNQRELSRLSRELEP
# Rap guanine nucleotide exchange factor 4 (Homo sapiens), sequence (Q8WZA2 whole entry, looked up): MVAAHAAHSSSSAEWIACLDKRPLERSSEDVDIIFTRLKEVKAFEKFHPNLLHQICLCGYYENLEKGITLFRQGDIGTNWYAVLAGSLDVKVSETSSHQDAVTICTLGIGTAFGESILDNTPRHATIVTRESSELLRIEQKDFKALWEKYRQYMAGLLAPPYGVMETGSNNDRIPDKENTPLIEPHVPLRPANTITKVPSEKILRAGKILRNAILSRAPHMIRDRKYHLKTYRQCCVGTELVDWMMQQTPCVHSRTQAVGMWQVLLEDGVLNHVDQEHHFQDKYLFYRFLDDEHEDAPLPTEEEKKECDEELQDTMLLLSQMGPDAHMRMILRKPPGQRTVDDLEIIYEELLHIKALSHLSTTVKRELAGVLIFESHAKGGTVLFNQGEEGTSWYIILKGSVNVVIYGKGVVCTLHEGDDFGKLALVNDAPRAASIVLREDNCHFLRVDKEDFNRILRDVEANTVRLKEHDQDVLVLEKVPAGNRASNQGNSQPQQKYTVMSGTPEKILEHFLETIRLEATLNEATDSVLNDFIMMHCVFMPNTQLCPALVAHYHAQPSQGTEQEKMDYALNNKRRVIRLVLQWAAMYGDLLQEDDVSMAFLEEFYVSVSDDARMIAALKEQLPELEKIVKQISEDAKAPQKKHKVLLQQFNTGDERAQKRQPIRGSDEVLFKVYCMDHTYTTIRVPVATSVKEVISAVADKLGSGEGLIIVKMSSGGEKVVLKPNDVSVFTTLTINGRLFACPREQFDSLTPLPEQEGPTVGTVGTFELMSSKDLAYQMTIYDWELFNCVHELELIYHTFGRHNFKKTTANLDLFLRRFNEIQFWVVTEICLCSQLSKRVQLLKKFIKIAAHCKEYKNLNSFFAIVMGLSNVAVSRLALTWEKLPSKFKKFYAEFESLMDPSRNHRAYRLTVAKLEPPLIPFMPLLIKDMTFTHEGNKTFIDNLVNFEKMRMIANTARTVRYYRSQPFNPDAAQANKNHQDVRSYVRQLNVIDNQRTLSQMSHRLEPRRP
# Metallo-beta-lactamase type 2 (Klebsiella pneumoniae), sequence (C7C422 whole entry, looked up): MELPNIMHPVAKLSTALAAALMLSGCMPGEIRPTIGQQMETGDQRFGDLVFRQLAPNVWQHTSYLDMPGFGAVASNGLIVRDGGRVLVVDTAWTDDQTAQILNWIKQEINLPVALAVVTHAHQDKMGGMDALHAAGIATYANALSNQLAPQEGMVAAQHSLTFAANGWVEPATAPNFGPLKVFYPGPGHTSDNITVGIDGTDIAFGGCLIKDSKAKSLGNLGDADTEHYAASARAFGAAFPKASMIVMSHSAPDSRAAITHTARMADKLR
# Lysine-specific demethylase 5B (Homo sapiens), sequence (Q9UGL1 whole entry, looked up): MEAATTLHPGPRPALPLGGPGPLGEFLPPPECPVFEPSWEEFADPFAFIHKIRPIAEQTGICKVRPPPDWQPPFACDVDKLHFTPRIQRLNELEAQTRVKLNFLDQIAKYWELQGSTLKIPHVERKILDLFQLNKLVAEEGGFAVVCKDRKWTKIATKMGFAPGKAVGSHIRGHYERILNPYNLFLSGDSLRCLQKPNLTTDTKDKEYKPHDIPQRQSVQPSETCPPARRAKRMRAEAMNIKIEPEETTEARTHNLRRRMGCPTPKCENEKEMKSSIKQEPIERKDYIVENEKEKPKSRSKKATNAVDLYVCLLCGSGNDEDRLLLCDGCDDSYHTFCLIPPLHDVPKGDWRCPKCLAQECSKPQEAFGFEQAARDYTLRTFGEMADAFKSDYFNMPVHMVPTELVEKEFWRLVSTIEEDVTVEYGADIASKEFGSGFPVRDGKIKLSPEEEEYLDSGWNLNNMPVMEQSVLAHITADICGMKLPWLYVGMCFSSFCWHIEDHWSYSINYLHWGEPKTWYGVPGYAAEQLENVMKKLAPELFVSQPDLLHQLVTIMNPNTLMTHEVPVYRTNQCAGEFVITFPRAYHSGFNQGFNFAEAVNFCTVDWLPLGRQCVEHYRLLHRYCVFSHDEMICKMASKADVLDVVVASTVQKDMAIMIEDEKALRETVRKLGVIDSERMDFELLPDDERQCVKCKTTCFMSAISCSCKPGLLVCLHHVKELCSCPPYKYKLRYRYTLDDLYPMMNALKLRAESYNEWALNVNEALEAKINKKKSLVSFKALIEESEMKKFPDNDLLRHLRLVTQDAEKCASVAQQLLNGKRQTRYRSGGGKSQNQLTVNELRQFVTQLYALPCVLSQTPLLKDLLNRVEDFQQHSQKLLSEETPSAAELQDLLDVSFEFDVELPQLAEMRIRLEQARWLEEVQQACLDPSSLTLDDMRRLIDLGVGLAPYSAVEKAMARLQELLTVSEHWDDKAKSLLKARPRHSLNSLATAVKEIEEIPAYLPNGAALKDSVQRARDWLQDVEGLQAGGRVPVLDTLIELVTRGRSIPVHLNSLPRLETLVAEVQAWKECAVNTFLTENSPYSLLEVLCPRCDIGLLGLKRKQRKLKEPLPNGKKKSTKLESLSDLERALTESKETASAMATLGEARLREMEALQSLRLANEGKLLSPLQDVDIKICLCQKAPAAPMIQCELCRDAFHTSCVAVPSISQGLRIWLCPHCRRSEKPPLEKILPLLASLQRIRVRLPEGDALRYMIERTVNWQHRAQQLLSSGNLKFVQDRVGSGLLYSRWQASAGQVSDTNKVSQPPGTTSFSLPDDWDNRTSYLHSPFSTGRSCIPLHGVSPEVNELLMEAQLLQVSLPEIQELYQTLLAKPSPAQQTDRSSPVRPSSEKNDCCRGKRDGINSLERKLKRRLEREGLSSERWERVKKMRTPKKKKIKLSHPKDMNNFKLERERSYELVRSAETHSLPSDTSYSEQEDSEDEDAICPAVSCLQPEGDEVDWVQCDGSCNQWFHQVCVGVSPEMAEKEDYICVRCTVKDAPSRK
# Glutathione peroxidase 1 (Homo sapiens), sequence (P07203 whole entry, looked up): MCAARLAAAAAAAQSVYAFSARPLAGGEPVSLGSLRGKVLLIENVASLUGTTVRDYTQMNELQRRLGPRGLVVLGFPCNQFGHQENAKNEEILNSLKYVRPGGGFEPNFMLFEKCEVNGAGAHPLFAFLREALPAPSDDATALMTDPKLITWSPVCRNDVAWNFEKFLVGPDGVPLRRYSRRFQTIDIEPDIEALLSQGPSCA
# Papain (Carica papaya), sequence (P00784 whole entry, looked up): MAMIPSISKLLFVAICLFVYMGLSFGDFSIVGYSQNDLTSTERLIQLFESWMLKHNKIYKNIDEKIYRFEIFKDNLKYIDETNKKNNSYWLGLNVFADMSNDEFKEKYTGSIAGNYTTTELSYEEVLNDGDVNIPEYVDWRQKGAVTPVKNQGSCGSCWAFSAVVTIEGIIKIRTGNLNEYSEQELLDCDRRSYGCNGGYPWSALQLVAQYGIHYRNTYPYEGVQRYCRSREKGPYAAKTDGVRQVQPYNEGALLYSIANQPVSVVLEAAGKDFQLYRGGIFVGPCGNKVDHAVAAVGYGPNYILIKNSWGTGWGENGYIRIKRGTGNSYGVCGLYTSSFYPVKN
# Single-stranded DNA cytosine deaminase (Homo sapiens), sequence (Q9GZX7 whole entry, looked up): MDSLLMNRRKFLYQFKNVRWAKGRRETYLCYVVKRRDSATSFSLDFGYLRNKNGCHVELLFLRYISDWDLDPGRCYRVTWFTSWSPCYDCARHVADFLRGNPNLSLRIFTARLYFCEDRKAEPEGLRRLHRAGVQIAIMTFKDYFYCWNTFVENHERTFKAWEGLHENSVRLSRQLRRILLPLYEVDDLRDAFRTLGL
# N-terminal Xaa-Pro-Lys N-methyltransferase 1 (Homo sapiens), sequence (Q9BV86 whole entry, looked up): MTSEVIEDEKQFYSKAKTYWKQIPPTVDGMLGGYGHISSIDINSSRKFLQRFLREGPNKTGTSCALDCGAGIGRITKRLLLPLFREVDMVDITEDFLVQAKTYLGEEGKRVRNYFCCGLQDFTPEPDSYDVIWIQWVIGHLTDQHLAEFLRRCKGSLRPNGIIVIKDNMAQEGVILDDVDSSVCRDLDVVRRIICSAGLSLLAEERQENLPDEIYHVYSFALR
compound,measurement,setting,value
Nc1c(S(=O)(=O)O)cc(Nc2ccc(Nc3nc(Cl)nc(Nc4ccc(S(=O)(=O)O)cc4)n3)c(S(=O)(=O)O)c2)c2c1C(=O)c1ccccc1C2=O,Potency,[1],44.7 µM (active)
same,Potency,[2],10.6 µM (active)
same,Potency,[3],2.24 µM (active)
same,Potency,[4],8.91 µM (active)
same,Potency,[5],2 µM (active)
same,Potency,[6],10 µM (active)
same,Potency,[7],inactive
same,outcome,[8],inactive
same,Potency,[9],inactive
same,Potency,[10],inactive
same,outcome,[11],inactive
same,Potency,[12],28.2 µM (active)
same,outcome,[13],inactive
same,Potency,[14],inactive
same,Potency,Papain (Carica papaya),1.78 µM (active)
same,Potency,[15],9.93 µM (active)
same,outcome,[16],inactive
same,outcome,[17],inactive
same,Potency,[18],22.1 µM (active)
same,Potency,[19],0.631 µM (active)
same,Potency,[20],inactive
